# From PubChem
# Tau fluor cs = counter-screen for tau fibril formation inhibitors; tau K18 P301L Alexa594 fluorescence, heparin fibrillization; Potency, µM (titrated, usually from 57.7 µM), without a hit: at the top dose activity change, negative = decrease; 280,000 compounds, 0.93% hits; AID 1463; also: nearly all actives have a fitted effect of over 55% in size
#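 Human K18 P301L tau (15 uM unlabeled plus 0.24 uM Alexa 594-labeled, final) in 100 mM sodium acetate pH 7 was mixed with compound and 20 uM heparin and incubated 6 hr at 37 C.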
# RORg inh = inhibitors of mouse ROR gamma transcriptional activity | Potency, µM (top dose mostly 53.6 µM), for inactives: at the highest dose activity change, negative = inhibition, actives largely listed as inhibitors | 310,000 compounds, 5.4% hits | P51450 | Drosophila S2 Gal4-RORgamma UAS-luciferase reporter, 20 h; also: nearly all actives have a fitted effect of over 60% in size
# Target sequence (P51450 whole entry, looked up, the tested form may be a part): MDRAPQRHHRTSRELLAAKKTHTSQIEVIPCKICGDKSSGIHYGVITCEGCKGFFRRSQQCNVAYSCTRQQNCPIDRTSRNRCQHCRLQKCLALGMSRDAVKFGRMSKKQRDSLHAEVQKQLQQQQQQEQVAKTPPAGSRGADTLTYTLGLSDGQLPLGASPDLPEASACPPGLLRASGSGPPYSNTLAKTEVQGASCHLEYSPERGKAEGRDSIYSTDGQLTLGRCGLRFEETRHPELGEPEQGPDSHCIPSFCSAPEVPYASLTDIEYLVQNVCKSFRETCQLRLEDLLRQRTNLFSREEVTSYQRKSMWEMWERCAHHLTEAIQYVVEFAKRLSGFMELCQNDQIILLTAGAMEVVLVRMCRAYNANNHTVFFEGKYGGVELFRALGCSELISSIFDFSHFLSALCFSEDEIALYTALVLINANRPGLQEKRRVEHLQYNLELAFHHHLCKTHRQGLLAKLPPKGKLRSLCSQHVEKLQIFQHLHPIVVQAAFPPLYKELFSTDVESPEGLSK
#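 Stably transfected Drosophila Schneider cells are the test system, with ROR gamma fused to Gal4 and luciferase under UAS control; luminescence is read after 20 hr of 700 uM copper sulfate induction at ambient temperature.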
# Tau fibril ThT = inhibitors of human tau fibril formation, thioflavin T binding | P10636 | recombinant tau K18 P301L (four-repeat tau fragment), heparin-induced fibrillization, ThT fluorescence | Potency, µM (series often up to 57.4 µM), for inactives: at the highest dose activity, negative = inhibition, most hits filed as inhibitors | 270,000 compounds, 2.1% hits | AID 1460; also: nearly all actives have a fitted effect of over 55% in size
#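 In this qHTS, human K18 P301L tau is incubated with compound and heparin for 6 hr at 37 C, and Thioflavin T fluorescence then reports fibril load.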
# Gal4-VP16 FLuc = inhibits Gal4-VP16 luciferase reporter, ROR gamma counter-screen; Drosophila S2 Gal4-VP16 UAS-luciferase, luminescence, 20 h; Potency, µM (doses to about 53.6 µM), for the others: top-dose activity, negative = inhibition, hits mostly inhibitors; 310,000 compounds, 3.5% hits;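 also: Gal4-VP16 expression switched on by copper sulfate through the metallothionein promoter; nearly all actives have a fitted effect of over 50% in size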
# Tau fibril FP = inhibitors of human tau fibril formation; P10636; K18 P301L tau heparin fibrillization, Alexa594 FP, 6 h; Potency, µM (highest dose often 57.7 µM), inactives show top-dose activity, negative = inhibition, actives largely listed as inhibitors; 280,000 compounds, 0.39% hits; AID 1468; also: nearly all actives have a fitted effect of over 55% in size
#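 Human tau K18 […] P301L fragment, 15 uM unlabeled plus 0.24 uM Alexa 594-labeled tau (final), with compound and 20 uM heparin in 100 mM sodium acetate pH 7; 6 hr at 37 C, then Alexa 594 FP read.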
# An asterisk follows results filed as active; ? = inconclusive; . = not tested or not shown; [ ] = remark or other dose. An excerpt weighted towards active compounds, which were near 7.3% of everything screened. Calls follow the shape of the dose curve; as a rule, active = well fitted curve in the direction sought with a large enough effect; inconclusive = small, poorly fitted or top-dose-only effect, or another doubt; inactive = no such curve, though single readings can be large; an effect the other way counts as inactive or inconclusive. % is scaled to controls: 0 for no effect and ±100 for the full control effect; potency is read from the fitted curve at half-maximal effect.
SMILES,Tau fluor cs,RORg inh,Tau fibril ThT,Gal4-VP16 FLuc,Tau fibril FP
CC1Cn2c(nnc2C23CC4CC(CC(C4)C2)C3)S1 (configuration not stated),0%,-11%,-12%,6%,6%
Cc1cccnc1NC(=O)NC(=O)c1ccc(C(C)(C)C)s1,-13%,-9%,.,-17%,1%
Cc1sc2ccccc2[n+]1CC(=O)O,-16%,-2%,28µM*,4%,32µM*
COc1ccc(NS(=O)(=O)c2ccc(NC(=O)c3ccc(CN4CCOCC4)cc3)cc2)cc1,12%[2.34 µM],14µM*,-8%,3%,5%
COc1ccc(S(=O)(=O)N(C(=O)C(C)C)c2ccc3oc(=O)sc3c2)cc1,-23%,-1%,?,1%,-18%
CCNc1c(C(=O)O)ccc2c1C(=O)c1ccccc1C2=O,-25%,?,?,13µM*,6%
Clc1cnc(N/N=C/c2cccs2)c(Cl)c1,-18%,7.9µM*,?,?,2%
CNc1cc([N+](=O)[O-])ccc1N/C=C/C(=O)c1cccs1,?,?,16µM*,?,10%
CCOc1ccc(C(=O)Nc2cc(C)on2)cc1,-3%,?,-3%,?,2%
C(=C\c1ccccc1)/C=N/Nc1nc(N2CCCCC2)nc(N2CCCCC2)n1,-6%,0.79µM*,-3%,-1%,5%
Cc1cccc(CCNC(=O)CNS(=O)(=O)c2ccc3nc(C)sc3c2)c1,.,-12%,.,2%,.
CCC(CC)c1nnc(NC(=O)c2cccc(S(=O)(=O)N3CCc4ccccc43)c2)s1,?,16µM*,-17%,?,-15%
NC(=S)N1CCCc2ccccc21,4%,6.3µM*,-2%,?,6%
COc1ccccc1NC(=O)CSc1nc(O)c(C/C=C/c2ccccc2)c(=O)[nH]1,-5%,.,-16%,.,-7%
O=C(c1cc(-c2ccc(Cl)cc2)on1)N1CCOCC1,-7%,10µM*,-9%,?,1%
COc1cc2c(cc1OC)C(=O)N(C)CC2,-22%,8%,-18%,5%,-8%
CCOc1ccc(N2C(=O)/C(=C\c3ccc(OC)c(O)c3)S(=O)(=O)C2c2cccc([N+](=O)[O-])c2)cc1 (configuration not stated),-16%,33%,-2%,-5%,12%
Cn1c(C23CC4CC(CC(C4)C2)C3)n[nH]c1=S,7%,5µM*,5%,8.9µM*,4%
CC(C)=C1C2CCC1C1C(=O)N(c3nc(-c4ccc(F)cc4)c(C)s3)C(=O)C21 (configuration not stated),-8%,4%,-5%,20µM*,-3%
c1ccc(-c2nc(-n3ccnc3)nc(-n3ccnc3)n2)cc1,-17%,?,-12%,5%,-2%
CCC(CC)C(=O)N(CCc1ccc(OC)cc1)Cc1nc2ccccc2c(=O)[nH]1,-12%,5µM*,-10%,10µM*,14%
Cc1cccc(-n2ccnc2SCC(=O)Nc2cccc3ccccc23)c1,-20%,.,-10%,.,-1%
COc1ccc(OC)c(-c2ccc(C(=O)O)o2)c1,-26%[126 µM],3%[96.6 µM],?,9%[96.6 µM],-10%[126 µM]
C=CCNC(=S)NNC(=O)c1csc(C)c1CC,-7%,8.9µM*,-11%,-17%,-5%
CC(=O)c1cccc(NC(=S)Nc2cccc3ccccc23)c1,.,13µM*,.,11µM*,.
N#Cc1ncc(-c2ccc3c(c2)OCCOCCOCCOCCOCCO3)nc1C#N,-10%,11µM*,22µM*,4.5µM*,?
NC(=O)C1(N2CCCCC2)CCN(C(=O)Nc2ccc(F)cc2)CC1,0%,.,8%,.,-4%
Cc1ccc(/C=C/C(=O)NC(=S)Nc2ccccc2C(=O)NC2CCCCC2)cc1,-11%,?,?,-20%,1%
